Results: PubChem BioAssay AID1159580 (chemical genetic matrix, 2015)
Screen size: about 5,500 compounds; about 2,000 (36%) were called active. About 18% were inconclusive and are not listed. Rule as the data show it: active = normalized growth mostly below about 0.91 (no sharp cut-off); inconclusive = no clear call, values can overlap the other calls; inactive = mostly above about 0.92. This is one part of the list.

Assay: chemical genetic growth profiling, strain panel (AID 1159580);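 also: tested at 20 µM; growth read once vehicle control cultures reached saturation at 30 °C; 1 = growth at the plate median or of vehicle wells; lower values mean less growth of the strain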
Conditions: growth OD
[1] = S. cerevisiae deletion strains, locus YHR030C, strain SLT2, hits give low values
[2] = S. cerevisiae deletion strains, locus YJL095W, strain BCK1, hits give low values
[3] = S. cerevisiae deletion strains, locus YOR061W, strain CKA2, hits give low values

Measured: normalized growth

Oc1c(Br)cc(Br)cc1C=Nc1ccccn1
inactive: S. cerevisiae deletion strains, locus YBL105C, strain PKC1, hits give low values 0.969 | S. cerevisiae deletion strains, locus YBR135W, strain CKS1, hits give low values 0.965 | S. cerevisiae deletion strains, locus YBR136W, strain MEC1, hits give low values 0.967 | S. cerevisiae deletion strains, locus YBR160W, strain CDC28, hits give low values 0.965 | S. cerevisiae deletion strains, locus YDL017W, strain CDC7, hits give low values 0.958 | S. cerevisiae deletion strains, locus YDL028C, strain MPS1, hits give low values 0.96 | S. cerevisiae deletion strains, locus YDL108W, strain KIN28, hits give low values 0.978 | S. cerevisiae deletion strains, locus YDR052C, strain DBF4, hits give low values 0.968 | S. cerevisiae deletion strains, locus YDR226W, strain ADK1, hits give low values 0.989 | S. cerevisiae deletion strains, locus YFR003C, strain YPI1, hits give low values 0.952 | S. cerevisiae deletion strains, locus YFR028C, strain CDC14, hits give low values 0.984 | S. cerevisiae deletion strains, locus YIL147C, strain SLN1, hits give low values 0.965 | S. cerevisiae deletion strains, locus YJL128C, strain PBS2, hits give low values 0.937 | S. cerevisiae deletion strains, locus YJR016C, strain ILV3, hits give low values 0.974 | S. cerevisiae deletion strains, locus YMR001C, strain CDC5, hits give low values 0.962 | S. cerevisiae deletion strains, locus YNL161W, strain CBK1, hits give low values 0.968 | S. cerevisiae deletion strains, locus YNL207W, strain RIO2, hits give low values 0.965 | S. cerevisiae deletion strains, locus YNL222W, strain SSU72, hits give low values 0.96 | S. cerevisiae deletion strains, locus YOR329C, strain SCD5, hits give low values 0.963 | S. cerevisiae deletion strains, locus YPL209C, strain IPL1, hits give low values 0.967 | S. cerevisiae deletion strains, locus YPR025C, strain CCL1, hits give low values 0.968 | S. cerevisiae deletion strains, locus YPR106W, strain ISR1, hits give low values 0.962 | S. cerevisiae deletion strains, locus YPR111W, strain DBF20, hits give low values 0.953 | S. cerevisiae deletion strains, strain NNK1, hits give low values 0.947
active: S. cerevisiae deletion strains, locus YDL214C, strain PRR2, hits give low values 0.221 | S. cerevisiae deletion strains, locus YDR477W, strain SNF1, hits give low values 0.417 | S. cerevisiae deletion strains, locus YER123W, strain YCK3, hits give low values 0.119 | S. cerevisiae deletion strains, locus YER133W, strain GLC7, hits give low values 0.288 | S. cerevisiae deletion strains, locus YFR019W, strain FAB1, hits give low values 0.111 | S. cerevisiae deletion strains, locus YGR040W, strain KSS1, hits give low values 0.437 | S. cerevisiae deletion strains, locus YGR052W, strain FMP48, hits give low values 0.179 | S. cerevisiae deletion strains, locus YGR092W, strain DBF2, hits give low values 0.16 | [1] 0.133 | S. cerevisiae deletion strains, locus YHR079C, strain IRE1, hits give low values 0.135 | S. cerevisiae deletion strains, locus YHR082C, strain KSP1, hits give low values 0.161 | S. cerevisiae deletion strains, locus YHR205W, strain SCH9, hits give low values 0.118 | [2] 0.132 | S. cerevisiae deletion strains, locus YJL157C, strain FAR1, hits give low values 0.165 | S. cerevisiae deletion strains, locus YJR066W, strain TOR1 (second series), hits give low values 0.368 | S. cerevisiae deletion strains, locus YJR066W, strain TOR1, hits give low values 0.141 | S. cerevisiae deletion strains, locus YKL048C, strain ELM1, hits give low values 0.55 | S. cerevisiae deletion strains, locus YKL067W, strain YNK1, hits give low values 0.213 | S. cerevisiae deletion strains, locus YKL101W, strain HSL1, hits give low values 0.375 | S. cerevisiae deletion strains, locus YKL203C, strain TOR2, hits give low values 0.348 | S. cerevisiae deletion strains, locus YLR113W, strain HOG1, hits give low values 0.154 | S. cerevisiae deletion strains, locus YLR133W, strain CKI1, hits give low values 0.165 | S. cerevisiae deletion strains, locus YLR403W, strain SFP1, hits give low values 0.167 | S. cerevisiae deletion strains, locus YML070W, strain DAK1, hits give low values 0.113 | S. cerevisiae deletion strains, locus YMR205C, strain PFK2 (second series), hits give low values 0.211 | S. cerevisiae deletion strains, locus YNL006W, strain LST8, hits give low values 0.895 | S. cerevisiae deletion strains, locus YNL020C, strain ARK1, hits give low values 0.14 | S. cerevisiae deletion strains, locus YNL183C, strain NPR1, hits give low values 0.146 | S. cerevisiae deletion strains, locus YNL307C, strain MCK1 (second series), hits give low values 0.23 | S. cerevisiae deletion strains, locus YOL136C, strain PFK27, hits give low values 0.116 | [3] 0.114 | S. cerevisiae deletion strains, locus YOR119C, strain RIO1, hits give low values 0.341 | S. cerevisiae deletion strains, locus YOR231W, strain MKK1, hits give low values 0.12 | S. cerevisiae deletion strains, locus YPL031C, strain PHO85, hits give low values 0.296 | S. cerevisiae deletion strains, locus YPL153C, strain RAD53, hits give low values 0.23 | S. cerevisiae deletion strains, locus YPL204W, strain HRR25, hits give low values 0.304 | S. cerevisiae deletion strains, locus YPL256C, strain CLN2, hits give low values 0.155

CCOC(=O)NC1=C(C2CC2)C(=O)C(NC(=O)OCC)=C(C2CC2)C1=O
inactive: S. cerevisiae deletion strains, locus YAL013W, strain DEP1, hits give low values 0.97 | S. cerevisiae deletion strains, locus YBR021W, strain FUR4, hits give low values 0.961 | S. cerevisiae deletion strains, locus YBR229C, strain ROT2, hits give low values 1 | S. cerevisiae deletion strains, locus YCL029C, strain bik1, hits give low values 0.993 | S. cerevisiae deletion strains, locus YDL035C, strain GPR1, hits give low values 1 | S. cerevisiae deletion strains, locus YDL074C, strain BRE1, hits give low values 1.04 | S. cerevisiae deletion strains, locus YDL101C, strain DUN1, hits give low values 1 | S. cerevisiae deletion strains, locus YDL134C, strain PPH21, hits give low values 1 | S. cerevisiae deletion strains, locus YDL185W, strain tfp1, hits give low values 0.98 | S. cerevisiae deletion strains, locus YDL192W, strain arf1, hits give low values 0.991 | S. cerevisiae deletion strains, locus YDR101C, strain arx1, hits give low values 0.993 | S. cerevisiae deletion strains, locus YDR150W, strain NUM1, hits give low values 0.99 | S. cerevisiae deletion strains, locus YDR162C, strain NBP2, hits give low values 1.01 | S. cerevisiae deletion strains, locus YDR318W, strain mcm21, hits give low values 0.99 | S. cerevisiae deletion strains, locus YDR388W, hits give low values 0.995 | S. cerevisiae deletion strains, locus YDR502C, strain sam2, hits give low values 0.996 | S. cerevisiae deletion strains, locus YEL061C, strain CIN8, hits give low values 0.995 | S. cerevisiae deletion strains, locus YER110C, hits give low values 0.98 | S. cerevisiae deletion strains, locus YER155C, strain BEM2, hits give low values 0.994 | S. cerevisiae deletion strains, locus YER167W, strain BCK2, hits give low values 0.98 | S. cerevisiae deletion strains, locus YGL078C, strain dbp3, hits give low values 0.983 | S. cerevisiae deletion strains, locus YGL086W, strain mad1, hits give low values 0.982 | S. cerevisiae deletion strains, locus YGL248W, strain PDE1, hits give low values 1 | S. cerevisiae deletion strains, locus YGR078C, strain PAC10, hits give low values 1.01 | S. cerevisiae deletion strains, locus YGR135W, strain pre9, hits give low values 1 | S. cerevisiae deletion strains, locus YGR229C, strain SMI1, hits give low values 1.04 | S. cerevisiae deletion strains, locus YGR252W, strain gcn5, hits give low values 1.02 | [1] 0.986 | S. cerevisiae deletion strains, locus YHR079C, strain IRE1 (second series), hits give low values 0.99 | S. cerevisiae deletion strains, locus YHR094C, strain hxt1, hits give low values 0.976 | S. cerevisiae deletion strains, locus YHR129C, strain ARP1, hits give low values 0.999 | S. cerevisiae deletion strains, locus YHR200W, strain rpn10, hits give low values 0.992 | S. cerevisiae deletion strains, locus YIL066C, strain RNR3, hits give low values 1 | S. cerevisiae deletion strains, locus YIL073C, strain SPO22, hits give low values 0.9 | S. cerevisiae deletion strains, locus YIL125W, strain kgd1, hits give low values 0.988 | S. cerevisiae deletion strains, locus YIR030C, strain dcg1, hits give low values 0.995 | [2] 1.05 | S. cerevisiae deletion strains, locus YJL134W, strain LCB3, hits give low values 0.993 | S. cerevisiae deletion strains, locus YJL168C, strain set2, hits give low values 0.993 | S. cerevisiae deletion strains, locus YJL187C, strain SWE1 (second series), hits give low values 0.988 | S. cerevisiae deletion strains, locus YJR043C, strain POL32, hits give low values 0.997 | S. cerevisiae deletion strains, locus YJR075W, strain HOC1, hits give low values 0.999 | S. cerevisiae deletion strains, locus YKL009W, strain mrt4, hits give low values 0.973 | S. cerevisiae deletion strains, locus YKL068W, hits give low values 0.98 | S. cerevisiae deletion strains, locus YKL085W, strain MDH1 (second series), hits give low values 0.984 | S. cerevisiae deletion strains, locus YKL085W, strain MDH1, hits give low values 0.984 | S. cerevisiae deletion strains, locus YKL190W, strain CNB1, hits give low values 0.994 | S. cerevisiae deletion strains, locus YKR001C, strain vps1, hits give low values 0.989 | S. cerevisiae deletion strains, locus YLR039C, strain RIC1, hits give low values 0.96 | S. cerevisiae deletion strains, locus YLR058C, strain SHM2, hits give low values 0.984 | S. cerevisiae deletion strains, locus YLR102C, strain apc9, hits give low values 0.992 | S. cerevisiae deletion strains, locus YLR262C, strain YPT6, hits give low values 1.01 | S. cerevisiae deletion strains, locus YLR268W, strain sec22, hits give low values 1.01 | S. cerevisiae deletion strains, locus YLR330W, strain CHS5, hits give low values 0.989 | S. cerevisiae deletion strains, locus YLR342W, strain FKS1 (second series), hits give low values 0.976 | S. cerevisiae deletion strains, locus YLR371W, strain rom2, hits give low values 0.976 | S. cerevisiae deletion strains, locus YLR418C, strain cdc73, hits give low values 1.03 | S. cerevisiae deletion strains, locus YML016C, strain PPZ1, hits give low values 0.99 | S. cerevisiae deletion strains, locus YML032C, strain rad52, hits give low values 0.985 | S. cerevisiae deletion strains, locus YML124C, strain tub3, hits give low values 0.988 | S. cerevisiae deletion strains, locus YMR078C, strain ctf18, hits give low values 0.993 | S. cerevisiae deletion strains, locus YMR223W, strain ubp8, hits give low values 0.979 | S. cerevisiae deletion strains, locus YMR263W, strain SAP30, hits give low values 1.01 | S. cerevisiae deletion strains, locus YMR307W, strain GAS1, hits give low values 0.999 | S. cerevisiae deletion strains, locus YNL067W, strain RPL9B, hits give low values 1.03 | S. cerevisiae deletion strains, locus YNL128W, strain TEP1, hits give low values 1.01 | S. cerevisiae deletion strains, locus YNL153C, strain GIM3, hits give low values 1.01 | S. cerevisiae deletion strains, locus YNL233W, strain BNI4, hits give low values 1.01 | S. cerevisiae deletion strains, locus YNL250W, strain rad50, hits give low values 0.981 | S. cerevisiae deletion strains, locus YNL271C, strain bni1, hits give low values 0.984 | S. cerevisiae deletion strains, locus YNL298W, strain CLA4, hits give low values 0.985 | S. cerevisiae deletion strains, locus YNL307C, strain MCK1, hits give low values 0.985 | S. cerevisiae deletion strains, locus YNL322C, strain KRE1, hits give low values 0.998 | S. cerevisiae deletion strains, locus YNR052C, strain pop2, hits give low values 0.98 | S. cerevisiae deletion strains, locus YOL006C, strain TOP1, hits give low values 1.1 | S. cerevisiae deletion strains, locus YOL012C, strain htz1 1.15 | S. cerevisiae deletion strains, locus YOL147C, strain pex11, hits give low values 0.986 | [3] 1 | S. cerevisiae deletion strains, locus YOR069W, strain VPS5, hits give low values 0.995 | S. cerevisiae deletion strains, locus YOR136W, strain idh2, hits give low values 0.983 | S. cerevisiae deletion strains, locus YOR144C, strain elg1, hits give low values 1 | S. cerevisiae deletion strains, locus YOR184W, strain ser1, hits give low values 0.974 | S. cerevisiae deletion strains, locus YOR316C, strain cot1, hits give low values 0.985 | S. cerevisiae deletion strains, locus YPL055C, strain LGE1, hits give low values 1.04 | S. cerevisiae deletion strains, locus YPL241C, strain CIN2, hits give low values 0.999 | S. cerevisiae deletion strains, locus YPR119W, strain clb2, hits give low values 0.988 | S. cerevisiae deletion strains, locus YPR141C, strain kar3, hits give low values 0.984 | S. cerevisiae deletion strains, locus YPR163C, strain tif3, hits give low values 0.988 | S. cerevisiae deletion strains, locus YPR167C, strain met16, hits give low values 1 | S. cerevisiae deletion strains, strain wtn01, hits give low values 0.995 | S. cerevisiae strains, strain wild type, hits give low values 0.995
